Bioassay records (PubChem BioAssay)
PPARg SRC-3 ag: PPARgamma-driven SRC-3 recruitment agonism | P37231 | biochemical PPARgamma/SRC-3 coactivator recruitment assay | activation, % at 8 µM | 0.26% of 200,000 active; in the data active means activation above about 23%;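 further: 0% = DMSO and 100% = reference agonist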
Target sequence (P37231 whole entry, looked up): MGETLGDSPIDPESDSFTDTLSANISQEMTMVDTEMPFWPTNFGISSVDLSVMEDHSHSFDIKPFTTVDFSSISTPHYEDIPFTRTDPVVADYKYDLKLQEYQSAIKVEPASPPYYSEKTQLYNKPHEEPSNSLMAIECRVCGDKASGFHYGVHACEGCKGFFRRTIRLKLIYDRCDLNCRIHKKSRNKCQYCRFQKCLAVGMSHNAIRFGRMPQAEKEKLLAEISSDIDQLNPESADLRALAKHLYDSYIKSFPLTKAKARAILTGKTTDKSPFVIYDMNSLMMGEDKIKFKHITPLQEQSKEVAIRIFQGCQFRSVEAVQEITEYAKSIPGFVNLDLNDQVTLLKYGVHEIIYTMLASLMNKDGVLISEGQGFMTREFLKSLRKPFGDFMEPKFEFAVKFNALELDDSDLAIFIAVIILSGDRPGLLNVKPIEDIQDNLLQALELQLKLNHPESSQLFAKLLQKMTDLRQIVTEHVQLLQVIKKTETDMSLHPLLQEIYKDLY
SRC1 TRFRET art: flags TR-FRET format artefacts in PPARgamma SRC-1 recruitment agonist screen; TR-FRET detection artefact counter-screen, emission ratio; stronger effect = higher value; TR-FRET ratio at 8 µM; 0.34% of 99,000 active; AID 1051; in the data active means TR-FRET ratio above about 2300
PPARg SRC1 recr: promotes SRC-1 coactivator recruitment by human PPARgamma. PPARgamma-SRC-1 coactivator recruitment biochemical assay. activation, % at 8 µM. 0.41% of 200,000 active. AID 631; in the data active means activation above about 19%;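 further: 0% = DMSO and 100% = reference agonist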
PPARg SRC2 recr: promotes SRC-2 coactivator recruitment by human PPARgamma; AID 1032; P37231; PPARgamma LBD-SRC-2 recruitment, biochemical; 0.34% of 200,000 active; activation, % at 8 µM; in the data active means activation above about 22%;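 further: 0% = vehicle and 100% = reference agonist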
TR-FRET SRC-2 ct: counter-screen for PPARgamma SRC-2 recruitment agonists: TR-FRET artefact. AID 1049. stronger effect = higher value. 0.4% of 200,000 active. TR-FRET ratio at 8 µM
SRC3 TRFRET art: TR-FRET artefact, counter-screen to PPARgamma/SRC-3 agonist assay; 0.39% of 99,000 active; TR-FRET ratio at 8 µM; PPARgamma/SRC-3 format; stronger effect = higher value
* = called active by the depositor. Rows were chosen to be rich in hits. Some 0.84% of all compounds tested hit in one or more screens of this group. Unless noted, no stated cut-off is given here; in the data, active means TR-FRET ratio above about 2000; inactive means the rest.

`COc1ccccc1C(=O)Nc1ccccn1` gave PPARg SRC-3 ag 1.1, PPARg SRC1 recr 1.6, PPARg SRC2 recr 23.9* and TR-FRET SRC-2 ct 1834.
Screening COc1ccc(-c2nnc(SC(C)C(=O)Nc3nccs3)n2Cc2ccccc2)cc1OC (stereo not drawn) returned PPARg SRC-3 ag 12.4, PPARg SRC1 recr 8.3, PPARg SRC2 recr -9.0 and TR-FRET SRC-2 ct 1722.
For CC(=O)Nc1ccc(N/C=C/C(=O)c2ccco2)cc1 the results were PPARg SRC-3 ag -2.1, PPARg SRC1 recr 2.7, PPARg SRC2 recr 4.7 and TR-FRET SRC-2 ct 1573.
Cc1sc(NC(=O)Cc2ccc3c(c2)OCO3)nc1-c1ccc2c(c1)CCN2C(=O)c1ccc(F)cc1 was read as PPARg SRC-3 ag 13.6, SRC1 TRFRET art 1579, PPARg SRC1 recr 4.0, PPARg SRC2 recr -7.2, TR-FRET SRC-2 ct 1427 and SRC3 TRFRET art 2623*.
Screening CCNc1ccc2noc3c2c1C(=O)c1ccccc1-3 returned PPARg SRC-3 ag 10.7, PPARg SRC1 recr 4.9, PPARg SRC2 recr 0.9 and TR-FRET SRC-2 ct 1616.
Screening N/C(=N\OC(=O)COc1ccc(Br)cc1)c1cccnc1 returned PPARg SRC-3 ag 3.2, SRC1 TRFRET art 1675, PPARg SRC1 recr 7.6, PPARg SRC2 recr -0.9, TR-FRET SRC-2 ct 1617 and SRC3 TRFRET art 1430.
`COc1ccc(-c2oc3ncnc(NCCCN4CCOCC4)c3c2-c2ccc(OC)cc2)cc1` gave PPARg SRC-3 ag -0.6, PPARg SRC1 recr 1.3, PPARg SRC2 recr -3.5 and TR-FRET SRC-2 ct 1464.
Screening CCc1ccc(N2CSC3=C(C#N)C(c4cccs4)CC(=O)N3C2)cc1 (stereo not drawn) returned PPARg SRC-3 ag 7.8, SRC1 TRFRET art 2307, PPARg SRC1 recr 10.1, PPARg SRC2 recr 35.5*, TR-FRET SRC-2 ct 2462* and SRC3 TRFRET art 1937.
Screening CC(=O)c1nn(-c2cccc(Br)c2)cc1C(=O)c1ccc(C)cc1 returned PPARg SRC-3 ag 4.2, PPARg SRC1 recr 1.9, PPARg SRC2 recr 4.3 and TR-FRET SRC-2 ct 1702.
Screening COc1cccc(C2C(C(=O)c3cc4ccccc4o3)=C(O)C(=O)N2CCN(C)C)c1OC (stereo not drawn) returned PPARg SRC-3 ag 28.0*, PPARg SRC1 recr 18.3, PPARg SRC2 recr 20.5 and TR-FRET SRC-2 ct 1961.
Screening Cc1cccn2c(=O)c3cc(C(=O)NCC4CCCO4)c(=N)n(Cc4cccnc4)c3nc12 (stereo not drawn) returned PPARg SRC-3 ag 1.7, SRC1 TRFRET art 2542*, PPARg SRC1 recr 16.6, PPARg SRC2 recr 4.3, TR-FRET SRC-2 ct 1761 and SRC3 TRFRET art 1472.
For CCOCCCNC(=O)/C(C#N)=C/c1cc(OC)c(O)c([N+](=O)[O-])c1 the results were PPARg SRC-3 ag -2.6, SRC1 TRFRET art 1839, PPARg SRC1 recr 6.1, PPARg SRC2 recr 8.3, TR-FRET SRC-2 ct 1780 and SRC3 TRFRET art 1814.
For Cc1ccc(OCCCC(=O)Nc2ccc(S(N)(=O)=O)cc2)cc1 the results were PPARg SRC-3 ag 3.4, SRC1 TRFRET art 1823, PPARg SRC1 recr 8.7, PPARg SRC2 recr -0.5, TR-FRET SRC-2 ct 1572 and SRC3 TRFRET art 1515.
For Cc1onc(-c2ccccc2)c1C(=O)Nc1nc(-c2ccccc2)cs1 the results were PPARg SRC-3 ag 5.8, PPARg SRC1 recr 0.8, PPARg SRC2 recr 1.5 and TR-FRET SRC-2 ct 2194*.
O=C(Nc1ccc(N2CCOCC2)cc1)Nc1ccc2nsnc2c1 was read as PPARg SRC-3 ag 8.8, SRC1 TRFRET art 2437*, PPARg SRC1 recr 6.9, PPARg SRC2 recr 10.6, TR-FRET SRC-2 ct 1863 and SRC3 TRFRET art 1642.
For O=C(CSc1ccccn1)N1CCN(c2ccc(Cl)cc2)CC1 the results were PPARg SRC-3 ag -1.4, PPARg SRC1 recr -0.5, PPARg SRC2 recr 8.8 and TR-FRET SRC-2 ct 1523.
`Cc1cccn2cc(-c3c[nH]c4ccccc34)nc12` gave PPARg SRC-3 ag 6.2, SRC1 TRFRET art 2206, PPARg SRC1 recr 16.4, PPARg SRC2 recr -0.4, TR-FRET SRC-2 ct 1734 and SRC3 TRFRET art 1746.
For c1ccc(-n2ncc3c2ncn2nc(-c4ccco4)nc32)cc1 the results were PPARg SRC-3 ag 14.7, PPARg SRC1 recr 12.5, PPARg SRC2 recr 46.6* and TR-FRET SRC-2 ct 2763*.
For CCOC(=O)c1ccc(N2CSC3=C(C#N)C(c4cccs4)CC(=O)N3C2)cc1 (stereo not drawn) the results were PPARg SRC-3 ag 18.8, PPARg SRC1 recr 7.1, PPARg SRC2 recr 19.9 and TR-FRET SRC-2 ct 2211*.
`O=C(/C=C/c1ccc(Br)cc1)c1ccc(NC(=O)c2ccco2)cc1` gave PPARg SRC-3 ag 5.7, SRC1 TRFRET art 2646*, PPARg SRC1 recr 3.5, PPARg SRC2 recr 0.6, TR-FRET SRC-2 ct 5699* and SRC3 TRFRET art 14077*.
For Cc1cccc(NC(=O)c2cc(-c3ccc(C)s3)nc3ccccc23)n1 the results were PPARg SRC-3 ag 2.7, SRC1 TRFRET art 2018, PPARg SRC1 recr 12.8, PPARg SRC2 recr 7.0, TR-FRET SRC-2 ct 2007* and SRC3 TRFRET art 2191*.
`COc1cccc(N/C(N)=N/c2nc(CSc3ccccn3)cc(=O)[nH]2)c1` gave PPARg SRC-3 ag 2.6, SRC1 TRFRET art 1915, PPARg SRC1 recr 5.8, PPARg SRC2 recr 1.0, TR-FRET SRC-2 ct 1675 and SRC3 TRFRET art 1524.
For Cc1ccc2nc(-c3ccc(SCC(=O)O)nc3)[nH]c2c1 the results were PPARg SRC-3 ag 12.2, PPARg SRC1 recr 11.4, PPARg SRC2 recr 7.0 and TR-FRET SRC-2 ct 1849.
`N#Cc1ccc(Cn2ccnc2C(=O)Nc2ccccc2)cc1` gave PPARg SRC-3 ag 2.7, SRC1 TRFRET art 1717, PPARg SRC1 recr -0.7, PPARg SRC2 recr 3.2, TR-FRET SRC-2 ct 1320 and SRC3 TRFRET art 1584.
Screening O=S(=O)(Nc1ccc(C(F)(F)F)cc1)c1cnc[nH]1 returned PPARg SRC-3 ag -1.2, SRC1 TRFRET art 1541, PPARg SRC1 recr 7.6, PPARg SRC2 recr 6.5, TR-FRET SRC-2 ct 1467 and SRC3 TRFRET art 1657.
NS(=O)(=O)c1cccc(NC(=O)CCS(=O)(=O)c2ccc(Cl)cc2)c1 was read as PPARg SRC-3 ag 0.3, SRC1 TRFRET art 1675, PPARg SRC1 recr -1.6, PPARg SRC2 recr 1.1, TR-FRET SRC-2 ct 1490 and SRC3 TRFRET art 1561.
Screening CC1C(Br)C(=O)NC(=O)N1Cc1ccccc1 (stereo not drawn) returned PPARg SRC-3 ag 2.3, SRC1 TRFRET art 1910, PPARg SRC1 recr 20.9*, PPARg SRC2 recr 1.7, TR-FRET SRC-2 ct 1461 and SRC3 TRFRET art 1625.
